Unmarked numbers belong to inactive results. Activity calls are given as the source filed them. No stated cut-off is given here; in the data, active means remaining activity below about 50%; inactive means the rest.

The target of this experiment is Phospholipase D2 (Homo sapiens) (UniProt O14939). As to the kind of experiment: cellular phospholipase D2 activity inhibition – cell-based, HEK293, single concentration (AID 602143).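 Further: tested at 200 nM.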 As to conditions: HEK293 cellular PLD2 activity, percent of control; stronger effect = lower value.
Sequence of Phospholipase D2 (Homo sapiens) (O14939 whole entry, looked up): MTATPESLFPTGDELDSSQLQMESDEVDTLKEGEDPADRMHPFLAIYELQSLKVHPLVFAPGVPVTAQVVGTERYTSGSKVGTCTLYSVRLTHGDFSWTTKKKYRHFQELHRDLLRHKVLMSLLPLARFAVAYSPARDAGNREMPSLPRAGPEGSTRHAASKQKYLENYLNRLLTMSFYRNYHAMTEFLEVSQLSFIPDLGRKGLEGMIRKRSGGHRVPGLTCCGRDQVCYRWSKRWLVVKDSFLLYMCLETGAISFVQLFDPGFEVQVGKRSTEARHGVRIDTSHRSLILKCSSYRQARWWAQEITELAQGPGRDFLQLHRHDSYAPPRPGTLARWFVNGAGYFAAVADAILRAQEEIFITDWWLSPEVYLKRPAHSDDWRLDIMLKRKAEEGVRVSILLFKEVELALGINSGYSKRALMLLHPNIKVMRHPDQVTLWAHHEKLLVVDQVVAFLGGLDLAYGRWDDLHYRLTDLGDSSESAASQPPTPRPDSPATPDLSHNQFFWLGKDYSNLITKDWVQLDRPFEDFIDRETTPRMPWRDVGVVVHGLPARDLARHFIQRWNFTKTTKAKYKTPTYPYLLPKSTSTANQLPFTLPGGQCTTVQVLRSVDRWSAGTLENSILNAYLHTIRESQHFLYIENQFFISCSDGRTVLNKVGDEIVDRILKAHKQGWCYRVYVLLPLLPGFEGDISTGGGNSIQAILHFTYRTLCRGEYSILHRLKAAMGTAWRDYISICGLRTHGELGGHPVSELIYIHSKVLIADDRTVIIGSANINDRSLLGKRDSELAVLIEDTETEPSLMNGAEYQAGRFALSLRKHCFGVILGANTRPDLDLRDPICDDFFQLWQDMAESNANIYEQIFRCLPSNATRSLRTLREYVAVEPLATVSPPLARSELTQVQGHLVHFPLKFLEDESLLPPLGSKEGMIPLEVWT
Sequence of Phospholipase D2 (Homo sapiens) (O14939 whole entry, looked up): as above
Take `C[C@@H](CN1CCC(n2c(=O)[nH]c3ccccc32)CC1)NC(=O)C1C[C@H]1c1ccccc1` (stereo not given in full): the remaining activity is 105%.

`O=C(NCCN1CCC(n2c(=O)[nH]c3ccccc32)CC1)c1cc([N+](=O)[O-])cc([N+](=O)[O-])c1`: the remaining activity was 102%.

Regarding `Cc1ccc(NC(=S)NCCN2CCC(n3c(=O)[nH]c4ccccc43)CC2)cc1`, the remaining activity is 146%.

Consider `C[C@@H](CN1CCC(n2c(=O)[nH]c3cc(-c4cccnc4)ccc32)CC1)NC(=O)[C@H]1C[C@@H]1c1ccccc1`, for which the remaining activity is 72.1%.

With `C[C@@H](CN1CCC(n2c(=O)[nH]c3ccccc32)CC1)NC(=O)c1ccc2ncccc2c1`, the remaining activity is 82.2%.

For the molecule `O=c1[nH]c2ccccc2n1C1CCN(CCNS(=O)(=O)c2ccc(Cl)cc2)CC1`, the remaining activity was 115%.

With `O=C(NCCN1CCN(c2ccccn2)CC1)c1ccc(Cl)cc1`, the remaining activity was 106%.

Turning to `O=C(NCCN1CCC(n2c(=O)[nH]c3ccccc32)CC1)c1ccc2cccc3c2c1CC3`, the remaining activity was 98%.

`CCOC(=O)CNC(=O)NCCN1CCC(n2c(=O)[nH]c3ccccc32)CC1`: the remaining activity is 121%.

In the case of `Cn1c(=O)n(C2CCN(CCNC(=O)c3ccc(F)cc3)CC2)c2ccccc21`, the remaining activity is 69.8%.

Take `Cc1ccc(C(=O)NCCN2CCN(c3ccncc3)CC2)cc1`: the remaining activity was 114%.

Regarding `O=C(NCCN1CCC(n2c(=O)[nH]c3ccccc32)CC1)c1cccc(F)n1`, the remaining activity is 74.5%.

Take `NC1(CN2CCC(n3c(=O)[nH]c4ccccc43)CC2)CCCC1` (tested in a mixture with another compound): the remaining activity is 66.9%.

Turning to `O=c1[nH]c2ccccc2n1C1CCN(CCNC(=S)Nc2ccccn2)CC1`, the remaining activity was 72.7%.

`NC1(CN2CCC(c3nc4ccccc4[nH]3)CC2)CCCC1` (tested in a mixture with another compound): the remaining activity is 105%.

With `O=C(NCCN1CCC(n2c(=O)[nH]c3ccccc32)CC1)N1c2ccccc2C=Cc2ccccc21`, the remaining activity was 66.5%.

Regarding `COc1cccc(N2CCN(CCNC(=O)c3ccc(F)cc3)CC2)c1`, the remaining activity was 100%.

For the molecule `O=C(c1ccc(Cl)cc1)N1CCC2(CC1)C(=O)NCN2c1ccccc1`, the remaining activity is 69.9%.

In the case of `Cc1ccc(C(=O)NCCN2CCC(n3c(=O)[nH]c4cc(Br)ccc43)CC2)cc1`, the remaining activity was 21.8% (active).

Take `C[C@@H](CN1CCC(n2c(=O)[nH]c3ccccc32)CC1)NC(=O)c1cc2ccccc2s1`: the remaining activity was 38.6% (active).

As for `C[C@@H](CN1CCC(n2c(=O)[nH]c3cc(-c4ccccc4)ccc32)CC1)NC(=O)[C@H]1C[C@@H]1c1ccccc1`, the remaining activity was 79.2%.

For `O=c1[nH]c2ccccc2n1C1CCN(CCNC(=S)Nc2ccccc2F)CC1`, the remaining activity is 87.4%.

As to `O=c1[nH]c2ccccc2n1C1CCN(CCNC(=S)Nc2ccc(Cl)c(Cl)c2)CC1`, the remaining activity was 93.9%.

For `C[C@@H](CN1CCC(n2c(=O)[nH]c3ccccc32)CC1)NC(=O)c1cccnc1`, the remaining activity is 97.3%.

In the case of `Cc1cc(C)c(S(=O)(=O)NCCN2CCC(n3c(=O)[nH]c4ccccc43)CC2)c(C)c1`, the remaining activity is 98.8%.

Regarding `O=C(N[C@@H](Cc1ccccc1)CN1CCC(n2c(=O)[nH]c3ccccc32)CC1)c1cnc2ccccc2c1`, the remaining activity was 60.2%.

On to `Cn1c(C2CCN(CC3(N)CCCC3)CC2)nc2ccccc21` (tested in a mixture with another compound), for which the remaining activity is 118%.

With `C[C@@H](CN1CCC2(C=Cc3ccccc32)CC1)NC(=O)c1ccc2ccccc2c1`, the remaining activity is 147%.

With `C=CCCCCCCCCC(=O)NCCN1CCC(n2c(=O)[nH]c3ccccc32)CC1`, the remaining activity is 65.3%.

Turning to `NC1(CN2CCC(n3c(=O)[nH]c4cc(Cl)ccc43)CC2)CCCC1` (tested in a mixture with another compound), the remaining activity was 94.3%.

For `C[C@@H](CN1CCC2(CC1)CCN(C)C2=O)NC(=O)c1ccc2ccccc2c1`, the remaining activity is 135%.

As to `C[C@@H](CN1CCC(n2c(=O)[nH]c3cc(Br)ccc32)CC1)NC(=O)c1ccc(F)cc1`, the remaining activity was 80.4%.

For the molecule `O=C(CCN1CCC(n2c(=O)[nH]c3ccccc32)CC1)NCc1ccc(Cl)cc1`, the remaining activity is 85.2%.

Turning to `O=C(NCCN1CCC(n2c(=O)[nH]c3ccccc32)CC1)C1(c2ccccc2)CCC1`, the remaining activity was 86.3%.

With `Cc1ccc(C(=O)N[C@@H](C)CN2CCC(n3c(=O)[nH]c4cc(Cl)ccc43)CC2)cc1`, the remaining activity is 86%.

Turning to `O=C(C1C[C@@H]1c1ccccc1)N1CCC2(CC1)C(=O)NCN2c1ccccc1` (stereo not given in full), the remaining activity was 84%.

Consider `C[C@@H](CN1CCC(n2c(=O)[nH]c3ccc(F)cc32)CC1)NC(=O)c1ccc(F)cc1`, for which the remaining activity is 66.8%.

As for `O=C(NCCN1CCC(n2c(=O)[nH]c3cc(Cl)ccc32)CC1)c1ccc2ccccc2c1`, the remaining activity was 63.9%.

For `O=C(NCCN1CCC(n2c(=O)[nH]c3ccccc32)CC1)c1cc2ccc3ccccc3c2c2ccccc12`, the remaining activity is 109%.

Turning to `C[C@@H](CN1CCC2(CCc3ccccc32)CC1)NC(=O)c1ccc2ccccc2c1`, the remaining activity is 104%.

A word on the remaining activity: it is the signal under treatment as a percentage of the control signal.
